# Reference: PubChem BioAssay AID1347423 (Functional Genomics Laboratory (NCATS/FGL), 2020)
# In all, about 52,000 sequences went through this assay and about 210 (0.4%) were called active. Shown is part of a subset that was picked to be rich in actives. Unmarked numbers belong to inactive results.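 How the source made its calls: active means gene whose silencing raises cell survival under the drug, median off-target-corrected z-score across its silencing RNAs 2 or more; inactive means the rest.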
# Experiment: Resistance to Poly (ADP-Ribose) Polymerase inhibitor: Gene Identification via Genome-wide siRNA Screen
# Settings: mouse BRCA2 R2336H ES cells, olaparib, CellTiter-Glo viability; active compounds read high
# Outline: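 Mouse BRCA2 R2336H ES cells were reverse-transfected with siRNA (20 nM final), treated at 48 h with 500 nM olaparib, and read by CellTiter-Glo after 72 h. Scores: MAD-based z per siRNA, median per gene, seed off-target correction.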
row,Sequence,z-score
1,CCCUCUUUAUCGUCUGUGATT against Gpha2,-0.468
2,GGCCUUGAGGCUAUUCAUGTT against Stk16,0.0229
3,GGAACAGAAAGCUAUGGAUTT against Surf6,-0.706
4,GCAUUAUGACUCUAAUAGCTT against Olfr60,0.536
5,GGCCUAAGGACAAUUAUUUTT against 9130022A01Rik,0.222
6,GCAUCGUUACAGGACUUUATT against Enpp1,-0.601
7,GGCUAUGCAGCAUAUUAUATT against Ndufa1,-0.819
8,GCCUAAAAAAUCUCUGUGATT against Zswim3,-1.39
9,CGUUGAUUUCCAAAGCUGUTT against Kcnc2,0.168
10,CCACUUUCGCUUUACCAAUTT against C330011M18Rik,0.267
11,GGUCCACGGUUACUAAAAATT against Klrd1,2.45 (active)
12,GGGACAGUCUUCAGUGACATT against 0610037L13Rik,-2.25
13,GGAAAUACCCUGAUAGCCATT against 9430077C05Rik,-1.23
14,GGACAGAGCGUGCACUAGATT against Pqlc2,0.262
15,GGUAUACACAUGAAAACCATT against 3110023B02Rik,2.35
16,GUUGAGGACUUCUUGCUGGTT against Cmar,-1.03
17,GCAAGAAGUAAUCAACUUUTT against Rqcd1,2 (active)
18,GGAGACAGUAAUAGCUCAUTT against Trp53bp1,2.14 (active)
19,GGUCAUGGAAGAAGCAAAGTT against 5730555F13Rik,2.7
20,GGUUCUUUAAUAGAACAUGTT against Tyrp1,-0.207
21,CGAAAGAAGGUGAGGGCUCTT against Ppp1r9a,-0.95
22,GGACCAGCACCAUUUCCUATT against Tce4,-0.603
23,GGCAGAAGCAAUGAACUAUTT against Npm1,3.59 (active)

row,Sequence,z-score
1,GGGACCAAGCAGGUAAAAATT against Kif3a,4.17 (active)
2,GCUUAAAGAUCGAUCCCGCTT against Slc38a4,0.666
3,GCCUGUUCCGCCAUUCAUGTT against Fliih,-1.13
4,GCUCCUAGGAACUUGGUUATT against Pacsin2,2.36 (active)
5,GGAGGAGGAGGACUUUGAUTT against 5830417I10Rik,-1.23
6,GCUGCAUCCGUAGAUGUUGTT against Fthfd,-0.992
7,CCACACUGAGGACUAUAUUTT against Cstf1,0.623
8,GGGCUGGAAUAAACUUGUCTT against Usp15,1.51 (active)
9,CCAACUGUAGAUGUAUAUATT against Pmp22,0.0495
10,GGCCCAUUGAUCUGUGAUATT against Klk8,-0.338
11,GGUCUUUUGGAAUCUCUGGTT against Crip3,1.26 (active)
12,GGUUAUGAGGCUUAAUAAATT against 2810423G08Rik,1.54
13,GCUUUACCUGCUCAGAAGCTT against Olfr520,0.553
14,GGCUGAAGCAGUCUGUUGCTT against Rpp14,-0.655
15,GGAAAUAUGAUCCAUCCUGTT against Zfp282,1.65
16,GCAUGCGCGCUACACUCUATT against Adamts5,0.75 (active)
17,GCAAGUGGUAAUGGUGACCTT against Tex15,-0.249
18,GGCACAAAGGCAGUUAUUCTT against 1110049G11Rik,0.847
19,GGAGAUGGCUUCUCUCUCGTT against Rarg,1.37 (active)
20,GCGAGUCGCUCAUAGUGAATT against AW822216,0.476
21,CCAACUAUAACUCAGUCACTT against Ebf1,0.374
22,GUCUGUAUUCCUAGAUUCCTT against Olfr794,0.287
23,GGACGUGUGGCUGUUGACATT against Sdc1,-2.23

row,Sequence,z-score
1,GCAAUCAUUAAGCAGAUCATT against Prkce,-2.49
2,GGACAAGAACUACAUUGAGTT against Eefsec,2.12
3,GCUACAAUAUGACAAGUGUTT against Adamts5,2.82 (active)
4,CGGCAGUGUUAAAACAUGATT against Fgfr2,0.114
5,GGGUAACAGUGGUGAACCUTT against Col1a1,-1.52
6,GGAUUCACGUAAGAUUGACTT against Prlpb,1.33
7,GGACCUCAGCGAAGACAAUTT against BC034097,2.03 (active)
8,GGGCUAAAGUAUAUCCAUUTT against Mapk1,1.14 (active)
9,CGAAGCUGCAAAGGAGAAGTT against Igf1,-0.732
10,GGAAUGUAUCCAGGACUUCTT against Brd4,-1.95
11,GGGAGAGGCACAAAGCAUATT against Ubxd3,1.27
12,GCCGUUUUAUUCACGUGAATT against 1810033M07Rik,-0.105
13,GGCACCUAAAUUCUUGAAUTT against Hspb6,-0.361
14,GGGUGUAUUCUGCUUUGUATT against 2600013N14Rik,-1.3
15,GGAUUCGGAAUACUACGAUTT against Abo,1.79
16,CCCACUUAUAUAUGUAGUUTT against 2410187C16Rik,-0.391
17,GGAACAUAGUAGCAUGCCATT against Leprel2,-0.442
18,GCUUGUGAAAAAUUAUGAGTT against Ipo7,-1
19,GGAGUACGUUGACAUCAUCTT against Timp4,-1.01
20,GCUACGCUAUCCAAAUUCUTT against AF529169,-0.118
21,GGAAGACCGUACUAUGUUUTT against Gtl2,-2.38
